Assay outcomes as filed in PubChem BioAssay.
KCNQ2 enhance – enhances the rat KCNQ2 potassium channel. O88943. CHO-K1 KCNQ2, FluxOR thallium flux fluorescence; active compounds read high. B-score at 10 µM. hit rate 0.54% among 310,000. AID 2239;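 active = fluorescence ratio B-score at least 3 SD of library B-scores, with initial fluorescence B-score within 3 of them, cut at about 5.3 in these data; same plate scores as AID 2156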;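 also: B-score of peak minus minimum over baseline fluorescence ratio after K+ and Tl+ stimulus; positive B-score means potentiation of KCNQ2 with more thallium influx and brighter signal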
KCNQ2 inh – KCNQ2 (rat) channel inhibition; AID 2156; O88943; CHO-K1 KCNQ2, FluxOR thallium flux, 20 min; active compounds read low; hit rate 1.1% among 310,000; B-score at 10 µM;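 active = fluorescence ratio B-score at most minus 3 library SDs, with starting brightness B-score within 2 library SDs, cut at about -5.5 in these data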
KCNQ2 block conf – confirmation of rat KCNQ2 potassium channel inhibitors. shares compounds with KCNQ2 inh. KCNQ2-expressing cells, thallium flux, inhibition; active compounds read low. activity change, negative = inhibition, % at 10 µM. hit rate 57% among 1,000;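 also: 0% = vehicle wells and values are ratio percent relative to vehicle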
KCNQ1 spec – human KCNQ1 activity in KCNQ2 inhibitor specificity screen; hit rate 15% among 1,000; AID 493026; KCNQ1-expressing cells, FluxOR thallium flux fluorescence; active compounds read low; activity change, negative = inhibition, % at 10 µM; shares compounds with KCNQ2 inh;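 active = activity change at least 3 SD of negative controls below their mean in both duplicate wells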;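 also: CHO cells stably transfected with KCNQ1 and depolarized by potassium stimulus; peak minus minimum fluorescence over baseline after thallium addition; 0% = vehicle negative control and -100% = blank without thallium stimulus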
Target sequence (P51787 whole entry, looked up): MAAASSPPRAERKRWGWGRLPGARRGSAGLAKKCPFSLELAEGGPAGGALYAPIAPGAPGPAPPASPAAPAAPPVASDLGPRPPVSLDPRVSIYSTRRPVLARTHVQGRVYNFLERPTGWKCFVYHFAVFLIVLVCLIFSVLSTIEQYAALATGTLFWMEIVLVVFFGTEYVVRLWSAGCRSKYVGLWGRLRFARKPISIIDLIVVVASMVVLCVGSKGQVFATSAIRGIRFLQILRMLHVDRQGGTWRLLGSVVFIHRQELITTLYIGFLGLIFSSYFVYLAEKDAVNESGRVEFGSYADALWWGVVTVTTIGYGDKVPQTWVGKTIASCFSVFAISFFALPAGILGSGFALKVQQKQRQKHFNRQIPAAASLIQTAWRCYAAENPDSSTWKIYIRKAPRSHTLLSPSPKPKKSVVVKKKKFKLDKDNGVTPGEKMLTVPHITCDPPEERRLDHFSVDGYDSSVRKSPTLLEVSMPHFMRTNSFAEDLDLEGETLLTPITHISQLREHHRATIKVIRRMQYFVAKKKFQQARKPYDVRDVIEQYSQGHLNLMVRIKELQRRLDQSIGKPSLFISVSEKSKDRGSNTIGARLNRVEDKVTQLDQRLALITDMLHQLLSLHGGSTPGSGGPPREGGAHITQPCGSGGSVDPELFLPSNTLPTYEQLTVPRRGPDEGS
CHO parental ctr – activity in parental CHO cells lacking KCNQ2; shares compounds with KCNQ2 inh; hit rate 14% among 1,000; thallium flux counter-screen; active compounds read low; activity change, % at 10 µM;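 also: 0% = vehicle negative controls with stimulus buffer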
KCNQ2 patch conf – confirmation of rat KCNQ2 potassium channel inhibitors. shares compounds with KCNQ2 inh. KCNQ2-expressing cells, automated patch clamp current. calls only at 10 µM. hit rate 49% among 550
* = called active by the depositor; i = inactive; · = no result shown; + = active, no number. The list is not random: actives were taken first. Their share in the collection is about 1.6%. Unless noted, no rule for the calls is given here.

SMILES	KCNQ2 enhance	KCNQ2 inh	KCNQ2 block conf	KCNQ1 spec	CHO parental ctr	others
COc1ccc(C(=O)N/C(=C/c2cccs2)c2nc3ccccc3[nH]2)cc1OC	1.1	i	·	·	·
COc1ccc(/C=C(\NC(=O)c2ccc(OC)cc2)C(=O)Nc2ccccc2C(=O)O)cc1	1.2	i	·	·	·
O=C(COc1ccc2ccccc2c1)N1c2ccccc2Sc2ccccc21	-8.9	-8.9*	-28%*	i	i	KCNQ2 patch conf=i
Cc1ccc(S(=O)(=O)NCC(=O)OCC(=O)N2CCN(C(=O)c3ccco3)CC2)cc1C	·	i	·	·	·
Cc1cc(C)c2nc(-c3cccc(Cl)c3)c(C)c(C(=O)N3CCOCC3)c2c1	-8.8	-8.8*	-28%*	i	i	KCNQ2 patch conf=+
CCC(CC)C(=O)N(CCc1ccc(OC)cc1)Cc1nc2ccccc2c(=O)[nH]1	-9.5	-9.5*	-30%*	i	i	KCNQ2 patch conf=+
CCOCCc1nnc(NC(=O)CS(=O)(=O)c2ccc(C)cc2)s1	·	i	·	·	·
CCN1C(=O)C(CC(=O)Nc2ccc(OC)cc2)N(CCc2ccccc2)C1=S (stereo unspecified)	·	i	·	·	·
Oc1ccc(Br)cc1C=Nc1ccc(Cl)cc1	2.2	i	·	·	·
C/C(=N\NC(=O)c1ccc(Cl)cc1)c1ccc2[nH]ccc2c1	·	i	·	·	·
CCC(=O)c1ccc(OCC(=O)OCC(=O)N2c3ccccc3NC(=O)C2(C)C)cc1	·	i	·	·	·
Cn1c(SCC(=O)NCCc2ccccc2)ncc(C(=O)Nc2ccc(F)cc2)c1=O	0.39	i	·	·	·
CN(C)C(CNc1ncnc2sccc12)c1cccs1 (stereo unspecified)	0.7	i	·	·	·
Cc1ccc(C)c(NC(=O)c2sc(Cl)nc2-c2ccccc2)c1	-8	-8*	i	i	i
O=C(CSc1nnc(-c2ccc3c(c2)OCO3)o1)Nc1ncc(C(F)(F)F)cc1Cl	1.6	i	·	·	·
CC(NC(=O)c1cccs1)C(S)c1ccccc1 (stereo unspecified)	-11	-11*	i	i	i
N=c1oc2cc(O)ccc2cc1C(=O)Nc1ccc(Cl)cc1	·	i	·	·	·
Cc1cc(C)c2[nH]c(O)c(N=NC3=NC(=O)CS3)c2c1	0.94	i	·	·	·
Cc1ccccc1NC(=S)NC(=O)COc1ccccc1C	1.9	i	·	·	·
Cc1ccccc1OCC(=O)NCCC1=CCCCC1	-7.3	-7.3*	i	i	i
COc1cccc(/C=N/n2c(-c3cc(C)[nH]n3)n[nH]c2=S)c1OC	·	i	·	·	·
O=C(OCC(=O)N(C1CCCCC1)C1CCCCC1)c1ccccc1O	-7.3	-7.3*	-36%*	i	i	KCNQ2 patch conf=+
COc1cc2c(cc1NC(=O)COC(=O)/C=C/c1ccc([N+](=O)[O-])cc1)oc1ccccc12	·	i	·	·	·
NC(=O)CCn1c2ccccc2c2ccccc21	0.2	i	·	·	·
CCOc1ccccc1N1CC(C(=O)Nc2c(C)n(C)n(-c3ccccc3)c2=O)CC1=O (stereo unspecified)	·	i	·	·	·
SMILES	KCNQ2 enhance	KCNQ2 inh	KCNQ2 block conf	KCNQ1 spec	CHO parental ctr	others
O=C(/C=C/c1ccc(Cl)cc1)N(c1ccccn1)C1CCCCC1	-8.1	-8.1*	-44%*	-35%*	-34%*	KCNQ2 patch conf=+
CC(NC(=O)/C(C#N)=C/c1cn[nH]c1-c1ccccc1)c1ccccc1 (stereo unspecified)	·	i	·	·	·
COCCn1c(SC(C(=O)Nc2cc(C)ccc2OC)c2ccccc2)nnc1-c1ccc(Cl)cc1 (stereo unspecified)	-9.5	-9.5*	i	i	i
CS(=O)(=O)c1nc(S(=O)(=O)c2ccc(Cl)cc2)c(NCCCn2ccnc2)s1	·	i	·	·	·
O=C(Nc1ccc(F)cc1)C1CCCN1S(=O)(=O)c1ccc(Br)cc1 (stereo unspecified)	0.26	i	·	·	·
Cc1ccc(-n2c(=S)[nH]c3sc4c(c3c2=O)CCC4)cc1	2	i	·	·	·
CC1CCCC/C1=N/Nc1ccc([N+](=O)[O-])cc1[N+](=O)[O-] (stereo unspecified)	0.38	i	·	·	·
CC(CN1CCOCC1)OC(=O)c1cccc(Cl)c1 (stereo unspecified)	·	i	·	·	·
Cc1cc(C)cc(NC(=O)C(OC(=O)Cn2cnc3c2c(=O)n(C)c(=O)n3C)c2ccccc2)c1 (stereo unspecified)	-9	-9*	-24%*	i	i	KCNQ2 patch conf=i
COC(=O)[C@H](CC(C)C)NC(=O)NC1CCCc2ccccc21 (stereo partly specified)	-7.5	-7.5*	-28%*	i	i	KCNQ2 patch conf=+
CCN(CC)C(=O)C1(P(=O)(c2ccccc2)c2ccccc2)CCC1	·	i	·	·	·
c1ccc(-c2nccc3ccccc23)cc1	0.17	i	·	·	·
COc1nnc(-c2ccc(N3CCOCC3)c(NC(=O)C3CCCCC3)c2)c2ccccc12	·	i	·	·	·
CSCCC(NC(=O)c1ccccc1)C(=O)NNC(=O)c1csc(N2CCOCC2)n1 (stereo unspecified)	·	i	·	·	·
O=C(NC(Cc1ccccc1)C(=O)N1CCCCCC1)c1ccccc1 (stereo unspecified)	·	i	·	·	·
COc1cc(CN2CCCC(CO)(Cc3ccccc3C)C2)cc2c1OCO2 (stereo unspecified)	·	i	·	·	·
Cc1ccc2c(C)c(C(=O)N3CCN(Cc4ccc5c(c4)OCO5)CC3)oc2c1C	-6.9	-6.9*	i	i	i
COc1ccc(Nc2nc(C(=O)NCc3ccco3)cs2)cc1	·	i	·	·	·
Clc1ccccc1C(c1ccccc1)(c1ccccc1)n1ccnc1	-7.6	-7.6*	-36%*	-30%*	-24%*	KCNQ2 patch conf=i
Cc1nc2c(c(C)nn2-c2ccccc2)c(C)c1CCC(=O)Nc1ccc(CN2CCCC2)cc1	-6.1	-6.1*	·	·	·
CCc1nnc(NS(=O)(=O)c2ccc(NC(=O)c3ccccc3OC)cc2)s1	0.84	i	·	·	·
COc1ccc(CNCC(=O)Nc2cccc(S(N)(=O)=O)c2)cc1	1.1	i	·	·	·
Cc1cccc(N(C)S(=O)(=O)c2ccc(-c3cc(C)no3)s2)c1	-7	-7*	i	i	i
COc1ccc(OC)c(/C=N/NC(=O)CSc2cc(C)nc3c(OC)cccc23)c1	·	i	·	·	·
COC(=O)c1ccc(/C=N/N2CCN(Cc3ccccc3Cl)CC2)cc1	·	i	·	·	·
CC1CC(C)CN(C(=O)C(Cc2ccccc2)NC(=O)c2ccccc2)C1 (stereo unspecified)	-7	-7*	i	i	i
Cc1ccn2c(/C=N/OCc3ccc(F)cc3)c(-c3ccc(Cl)cc3)nc2c1	-9	-9*	-26%*	i	i	KCNQ2 patch conf=+
COC(=O)c1c(-c2ccc(F)cc2)csc1NC(=O)C1CCCO1 (stereo unspecified)	0.46	i	·	·	·
COC(=O)C1CN(C(=O)COc2ccccc2C)c2ccccc2O1 (stereo unspecified)	·	i	·	·	·
Cc1ccc(NC2=C(C(=O)c3ccccc3)N(C)S(=O)(=O)c3ccccc32)cc1	-12	-12*	-28%*	i	i	KCNQ2 patch conf=i
